The record followed here is PubChem BioAssay (NCI).

Some test systems named below: RPMI-8226 leukemia; OVCAR-8 ovarian; OVCAR-5 ovarian; OVCAR-4 ovarian; SK-OV-3 ovarian; IGROV1 ovarian; OVCAR-3 ovarian; HS 578T breast; NCI/ADR-RES ovarian; T-47D breast; BT-549 breast; MDA-MB-435 melanoma; SW-620 colon; MCF7 breast; HCT-116 colon; HCC-2998 colon; KM12 colon.
Holding throughout (test): NCI-60 one-dose screen, 48 h (100 = growth as untreated, 0 = no growth, -100 = all killed)
What all share (conditions): 10 µM unless noted

Compounds without any hit were thinned out: in the full panel of roughly 83,000, 20% have a hit.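 Note: values are percent growth. 100 is the growth of untreated cells, values between 100 and 0 indicate rising inhibition; between -100 and 0 indicates cell death.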 Unmarked numbers belong to inactive results. The source made the active and inactive calls. How the source made its calls: active means growth percent below 10; inactive means the rest.

As for `COC(=O)C[C@@H]1CC=CC(=O)/C1=C(O)/C=C/c1ccccc1`, the growth in the assay on RPMI-8226 leukemia is 31.3%; in the assay with OVCAR-8 ovarian, 10.6%; with OVCAR-5 ovarian it was -83.8% (active); with OVCAR-4 ovarian, -10.7% (active); with SK-OV-3 ovarian, 32.6%; with IGROV1 ovarian it was -72.9% (active). Besides, the growth in the assay on OVCAR-3 ovarian is -92.5% (active); in the assay with HS 578T breast, 12.5%; in the assay on NCI/ADR-RES ovarian it was 17.6%; in the assay with T-47D breast, -6.15% (active); with BT-549 breast it was -36.3% (active); in the assay on MDA-MB-435 melanoma it was -32.1% (active). Besides, the growth in the assay on SW-620 colon was -81.7% (active); with MCF7 breast, -3.08% (active); in the assay on HCT-116 colon, -92.2% (active); in the assay on HCC-2998 colon it was -95.1% (active); in the assay on KM12 colon, -76.3% (active).

As for `S=c1[nH]nc2sc3ccccc3n12`, the growth in the assay on RPMI-8226 leukemia is 105%; with OVCAR-8 ovarian, 107%; in the assay on OVCAR-5 ovarian, 108%; in the assay on OVCAR-4 ovarian it was 103%; in the assay with SK-OV-3 ovarian it was 109%; with IGROV1 ovarian, 96.9%. The growth in the assay on OVCAR-3 ovarian is 119%; in the assay with HS 578T breast it was 114%; in the assay on NCI/ADR-RES ovarian it was 112%; with T-47D breast, 101%; in the assay with BT-549 breast, 116%; with MDA-MB-435 melanoma, 118%. Besides, the growth with SW-620 colon is 105%; in the assay with MCF7 breast, 98.4%; with HCT-116 colon, 102%; in the assay with HCC-2998 colon it was 109%; in the assay on KM12 colon it was 115%.

As to `O=C(COC(=O)[C@H](C[Se][Se]C[C@H](NC(=O)c1ccc(Br)cc1F)C(=O)OCC(=O)c1ccc(F)cc1)NC(=O)c1ccc(Br)cc1F)c1ccc(F)cc1`, the growth in the assay with RPMI-8226 leukemia was -44.3% (active); in the assay with OVCAR-8 ovarian, -100% (active); in the assay on OVCAR-5 ovarian it was -68.7% (active); in the assay with OVCAR-4 ovarian, -95.7% (active); with SK-OV-3 ovarian, -81% (active); in the assay on IGROV1 ovarian, -100% (active). Besides, the growth with OVCAR-3 ovarian was -100% (active); with HS 578T breast, -16% (active); with NCI/ADR-RES ovarian it was -82.8% (active); with T-47D breast, -67% (active); in the assay with BT-549 breast it was -93% (active); in the assay with MDA-MB-435 melanoma, -42.1% (active). The growth with SW-620 colon is -95% (active); with MCF7 breast, -58.4% (active); in the assay with HCT-116 colon, -72.4% (active); with HCC-2998 colon it was -68.9% (active); in the assay with KM12 colon it was -99.1% (active).

On to `O=C(CCc1nnc(Cn2cncn2)o1)c1nc2ccccc2[nH]1`, for which the growth is 108% in the assay with RPMI-8226 leukemia; 107% in the assay on OVCAR-8 ovarian; 107% with OVCAR-5 ovarian; 111% in the assay on OVCAR-4 ovarian; 116% in the assay with SK-OV-3 ovarian; 118% in the assay on IGROV1 ovarian. For the same compound, the growth with OVCAR-3 ovarian is 122%; with HS 578T breast, 127%; in the assay with NCI/ADR-RES ovarian, 105%; in the assay with T-47D breast, 108%; in the assay on BT-549 breast, 112%; with MDA-MB-435 melanoma, 103%. Further, the growth in the assay with SW-620 colon is 113%; with MCF7 breast it was 91%; with HCT-116 colon, 111%; in the assay on HCC-2998 colon, 112%; with KM12 colon, 114%.

For `CCC(C)CC(C)C(=O)c1c(O)ccn(OC)c1=O` (stereo not drawn), the growth in the assay with RPMI-8226 leukemia is 69.3%; with OVCAR-8 ovarian it was 66.3%; in the assay on OVCAR-5 ovarian it was 86.8%; with OVCAR-4 ovarian, 44.9%; with SK-OV-3 ovarian, 86.7%; in the assay with IGROV1 ovarian, 65%. Also, the growth in the assay on OVCAR-3 ovarian is 47.1%; in the assay with HS 578T breast, 93.2%; in the assay with NCI/ADR-RES ovarian, 57.1%; with T-47D breast, 82.9%; in the assay with BT-549 breast, 78.1%; with MDA-MB-435 melanoma, 73.6%. Moreover, the growth in the assay on SW-620 colon was 61.8%; in the assay on MCF7 breast, 74.3%; in the assay on HCT-116 colon, 47.6%; in the assay on HCC-2998 colon it was 95.7%; with KM12 colon, 102%.

Consider `O=C(O)c1ccc(NC(=O)c2cccc(Nc3ccnc(C(F)(F)F)c3)c2)cc1`, for which the growth was 98.3% in the assay with RPMI-8226 leukemia; 98.9% in the assay on OVCAR-8 ovarian; 103% with OVCAR-5 ovarian; 98.1% in the assay with OVCAR-4 ovarian; 105% with SK-OV-3 ovarian; 106% in the assay on IGROV1 ovarian. In addition, the growth is 104% in the assay on OVCAR-3 ovarian; 98.3% with HS 578T breast; 107% with NCI/ADR-RES ovarian; 94.3% with T-47D breast; 95.8% in the assay on BT-549 breast; 106% with MDA-MB-435 melanoma. Moreover, the growth is 103% in the assay with SW-620 colon; 96.8% with MCF7 breast; 95% in the assay on HCT-116 colon; 104% in the assay with HCC-2998 colon; 107% in the assay on KM12 colon.

`CC(C)[O-].CC(C)[O-].CN(CCN(C)Cc1cc(F)cc(F)c1[O-])Cc1cc(F)cc(F)c1[O-].[Ti+4]`: the growth in the assay on RPMI-8226 leukemia was 32.9%; with OVCAR-8 ovarian, 10.6%; in the assay on OVCAR-5 ovarian, 12.4%; in the assay on OVCAR-4 ovarian it was 14%; in the assay with SK-OV-3 ovarian, 16.4%; in the assay with IGROV1 ovarian, -42.2% (active). Further, the growth in the assay on OVCAR-3 ovarian is 4.78% (active); with HS 578T breast, -16% (active); with NCI/ADR-RES ovarian, 11.2%; in the assay on T-47D breast it was 9.18% (active); with BT-549 breast, -1.16% (active); in the assay with MDA-MB-435 melanoma, -24.5% (active). Moreover, the growth in the assay with SW-620 colon is 0.502% (active); with MCF7 breast, -42.2% (active); in the assay on HCT-116 colon, -0.794% (active); in the assay with HCC-2998 colon it was 57%; with KM12 colon, -30.7% (active).

In the case of `CCCCn1c(Cc2ccc(Cl)cc2)nc2cc(OC)c(OC)cc2c1=O`, the growth in the assay on RPMI-8226 leukemia was 23.4%; with OVCAR-8 ovarian it was 70.1%; in the assay with OVCAR-5 ovarian, 93.5%; in the assay with OVCAR-4 ovarian, 71.1%; with SK-OV-3 ovarian, 187%; in the assay with IGROV1 ovarian, 69.9%. The growth was 80.9% with OVCAR-3 ovarian; 114% in the assay with HS 578T breast; 75.7% in the assay on NCI/ADR-RES ovarian; 101% with T-47D breast; 38% with BT-549 breast; 74.1% in the assay on MDA-MB-435 melanoma. Also, the growth in the assay on SW-620 colon is 95.6%; in the assay on MCF7 breast, 86.5%; in the assay with HCT-116 colon, 52.5%; with HCC-2998 colon, 75.8%; in the assay with KM12 colon, 76.1%.

For the compound `O=C(C(=O)N1CCOCC1)c1ccc(OC2OC(CO)C(O)C(O)C2O)cc1` (stereo not drawn), the growth was 111% with RPMI-8226 leukemia; 100% in the assay on OVCAR-8 ovarian; 98.2% in the assay with OVCAR-5 ovarian; 116% with OVCAR-4 ovarian; 100% in the assay with SK-OV-3 ovarian; 117% with IGROV1 ovarian. The growth is 110% with OVCAR-3 ovarian; 125% in the assay on HS 578T breast; 113% in the assay with NCI/ADR-RES ovarian; 96% in the assay with T-47D breast; 108% in the assay on BT-549 breast; 108% in the assay on MDA-MB-435 melanoma. In addition, the growth in the assay with SW-620 colon was 105%; in the assay with MCF7 breast, 95.2%; with HCT-116 colon, 105%; with HCC-2998 colon, 127%; in the assay on KM12 colon, 112%.
